These results are taken from PubChem BioAssay (NCATS).

Test [1] has as its target Luciferin 4-monooxygenase (Photinus pyralis) (UniProt P08659). Nature of the test: Biochemical firefly luciferase enzyme assay for NPC (AID 624030).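 Further: purified P. pyralis luciferase at 10 nM with luciferin and ATP substrate; 0% = DMSO and -100% = full luciferase inhibition by PTC124 control; nearly all actives have a fitted effect of over 70% in size.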 The method, boiled down: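 Counter-screen for direct inhibition of the luciferase enzyme by approved-drug library compounds, run at 10 nM enzyme in 50 mM Tris acetate (final). Luminescence was read within 5 min of enzyme-buffer addition and normalized to PTC124 versus DMSO (0%).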

The nature of test [2]: qHTS Assay for Identifying Gametocytocidal Compounds (AID 743244).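 Further: on the % scale 0 is the no-effect control and ±100 the full control effect; actives lower the fluorescent signal which means gametocytes are killed.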 The following applies: P. falciparum 3D7 stage III-V gametocytes, alamarBlue, 72 h; max response: stronger effect = lower value. An outline of the steps: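 3D7 gametocytes, stages III–V, 20,000/well; cpd 72 h, 37 °C/5% CO2; + alamarBlue 24 h; fluor. Ex 525/Em 598.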
Test [3] can be described thus: P-glycoprotein substrates identified in KB-8-5-11 adenocarcinoma cell line, qHTS therapeutic library screen (AID 1346987). Further: nearly all actives have a fitted effect of over 65% in size. Further: potency means the concentration at half of the fitted maximal effect. An outline of the steps: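 KB-8-5-11: colchicine-selected sub-line of KB-3-1 over-expressing P-gp; assay medium lacked colchicine. 72 h drug exposure at 37 degree C, CellTiter-Glo.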
Test [4] is described as follows: Primary qHTS for Huh7 cytotoxicity: counterscreen for inhibitors of MERS-S pseudotyped particle cell entry (AID 1479147; calls by dose curve; further: on the % scale 0 is the no-effect control and ±100 the full control effect). The following applies: outcome: dose series up to 57.1 µM unless noted. Background: In qHTS, concentration-response curves come from the screen itself.
Test [5] can be described thus: Primary qHTS for inhibitors of MERS-S pseudo-typed particle cell entry (AID 1479149; calls by dose curve; further: on the % scale 0 is the no-effect control and ±100 the full control effect; nearly all actives have a fitted effect of over 60% in size).
A short description of test [6]: Primary qHTS for Vero E6 cytotoxicity: counterscreen for inhibitors of SARS-S pseudo-typed particle cell entry (AID 1479150; calls by dose curve). The following applies: outcome: dose series up to 57.1 µM unless noted.
Test [7] is described as follows: Primary qHTS to identify inhibitors of SARS-CoV-2 cell entry (AID 1645846; calls by dose curve; further: nearly all actives have a fitted effect of over 45% in size). The following applies: activity change, negative = inhibition: at 57.1 µM (top of the series) unless noted. An outline of the steps: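 Using luciferase-reporting pseudoviruses carrying Wuhan-Hu-1 spike, the screen tracks entry into stably ACE2-expressing cells over 48 hr. Activity is expressed relative to spike particles versus particles lacking any fusion protein.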

In test [8] the target is Glutathione peroxidase 1 (Homo sapiens) (UniProt P07203). Nature of the test: Primary qHTS Assay for Inhibitors of Recombinant Selenoprotein Glutathione Peroxidase 1 (GPX1) (AID 1845191). Further: nearly all actives have a fitted effect of over 65% in size. An outline of the steps:
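Recombinant GPX1 (10 nM final) was preincubated with compound for 30 min at room temperature, then reacted with 1 mM GSH, 0.5 mM CHP, 0.5 mM NADPH and 100 nM glutathione reductase; NADPH fluorescence (340/450 nm) was read at 0 and 15 min.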

For a further test, the system named is astro. Nature of the test: Drug repurposing screens with cells derived from glioblastoma tumor samples (AID 1345199). Further: on the % scale 0 is the no-effect control and ±100 the full control effect; nearly all actives have a fitted effect of over 40% in size. To be noted: viability, ATP luminescence, 48 h; series mostly up to 45.9 µM. An outline of the steps: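 Four patient lines of CD133+ GBM neurospheres were screened at several concentrations; hits were retested in those lines plus three slower-growing GBM lines, using 48-hour treatment and ATP-based viability.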

Test [9] is described as follows: qHTS for Inhibitors of the Functional Ribonucleoprotein Complex (vRNP) of Lassa (LASV) Arenavirus: LASV Primary Screen - GLuc reporter signal (AID 1347082; calls by dose curve; tested in HEK293 reporter line; further: nearly all actives have a fitted effect of over 60% in size; further: potency means the concentration at half of the fitted maximal effect; on activity change, negative = inhibition: on the % scale 0 is the no-effect control and ±100 the full control effect).
Test [10] can be described thus: P-glycoprotein substrates identified in KB-3-1 adenocarcinoma cell line, qHTS therapeutic library screen (AID 1346986).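 Further: potency means the concentration at half of the fitted maximal effect; potency is for cytotoxicity meaning loss of cell viability; nearly all actives have a fitted effect of over 60% in size.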 An outline of the steps: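 KB-3-1 parental cells and P-gp-overexpressing KB-8-5-11 (colchicine omitted during assay) plated at 500 cells/well, dosed in dose-response, incubated 72 h at 37 degree C. CellTiter-Glo luminescence read; KB-8-5-11 also tested with tariquidar.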

Test [11] in a line: Primary qHTS for inhibitors of nuclear receptor binding SET domain protein 2 (NSD2) in an isogenic RCH-ACV NSD2 p.E1099K mutant (9B) (AID 1645876). Further: potency means the concentration at half of the fitted maximal effect; nearly all actives have a fitted effect of over 70% in size.
The nature of test [12]: Primary qHTS for inhibitors of nuclear receptor binding SET domain protein 2 (NSD2) in an RCH-ACV wild type WT cells (2C) (AID 1645877). Further: potency means the concentration at half of the fitted maximal effect; nearly all actives have a fitted effect of over 70% in size.
Test [13] has as its target Catechol O-methyltransferase (Homo sapiens) (UniProt P21964). Nature of the test: Confirmatory Screen for Target Class Profiling of Small Molecule Inhibitors of Methyltransferases (AID 1745852; calls by dose curve; further: potency means the concentration at half of the fitted maximal effect). To be noted: MTase-Glo luminescence, SAH detection, recombinant enzyme; measured here: COMT max response; stronger effect = lower value.
For test [14], the target named is Guanidinoacetate N-methyltransferase (Homo sapiens) (UniProt Q14353). The description is as above. The following applies: activity change, negative = inhibition: at 57.3 µM (top of the series) unless noted.
Test [15] deals with Nicotinamide N-methyltransferase (Homo sapiens) (UniProt P40261). The test is described as above. The following applies: MTase-Glo luminescence, SAH detection, recombinant enzyme; measured here: NNMT max response; stronger effect = lower value.
The target in test [16] is Phenylethanolamine N-methyltransferase (Homo sapiens) (UniProt P11086). The description is as above. The following applies: MTase-Glo luminescence, SAH detection, recombinant enzyme; measured here: PNMT max response; stronger effect = lower value.
Test [17] in a line: Primary qHTS for small molecule stabilizers of the endoplasmic reticulum resident proteome: Secreted ER Calcium Modulated Protein (SERCaMP) assay (AID 1508630). Further: on the % scale 0 is the no-effect control and ±100 the full control effect. An outline of the steps:
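GLuc-SERCaMP-expressing SH-SY5Y cells, pretreated 16 h with compound, are challenged with thapsigargin to empty ER calcium stores; after 4 h, coelenterazine is added directly to the medium and luminescence is imaged.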

Records with an inconclusive call do not appear. Calls of active or inactive are those of the source. Unless noted, the call rests on the fitted dose curve; in most records, active means well fitted curve in the direction sought with a large enough effect; inconclusive means small, poorly fitted or top-dose-only effect, or another doubt; inactive means no such curve, though single readings can be large; an effect the other way counts as inactive or inconclusive.

Chain of Luciferin 4-monooxygenase (Photinus pyralis) (P08659 whole entry, looked up): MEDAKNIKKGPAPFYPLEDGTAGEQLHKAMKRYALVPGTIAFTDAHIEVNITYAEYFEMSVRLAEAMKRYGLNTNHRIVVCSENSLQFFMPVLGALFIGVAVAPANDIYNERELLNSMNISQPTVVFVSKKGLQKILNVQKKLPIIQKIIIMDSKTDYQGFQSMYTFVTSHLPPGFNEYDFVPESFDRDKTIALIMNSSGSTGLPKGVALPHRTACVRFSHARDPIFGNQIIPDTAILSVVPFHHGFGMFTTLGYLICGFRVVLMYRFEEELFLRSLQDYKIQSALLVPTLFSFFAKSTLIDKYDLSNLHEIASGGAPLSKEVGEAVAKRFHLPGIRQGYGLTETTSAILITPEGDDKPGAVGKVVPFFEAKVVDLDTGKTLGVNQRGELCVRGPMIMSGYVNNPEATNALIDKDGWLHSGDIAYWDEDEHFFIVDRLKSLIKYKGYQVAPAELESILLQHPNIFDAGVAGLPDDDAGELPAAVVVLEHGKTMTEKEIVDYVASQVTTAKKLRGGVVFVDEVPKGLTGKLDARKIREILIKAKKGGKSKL
Chain of Glutathione peroxidase 1 (Homo sapiens) (P07203 whole entry, looked up): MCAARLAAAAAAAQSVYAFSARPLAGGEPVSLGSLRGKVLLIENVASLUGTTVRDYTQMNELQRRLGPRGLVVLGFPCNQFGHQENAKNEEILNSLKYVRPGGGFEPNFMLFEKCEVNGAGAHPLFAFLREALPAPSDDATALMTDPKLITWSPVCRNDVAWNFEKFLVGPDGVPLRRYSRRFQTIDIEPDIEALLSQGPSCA
Chain of Phenylethanolamine N-methyltransferase (Homo sapiens) (P11086 whole entry, looked up): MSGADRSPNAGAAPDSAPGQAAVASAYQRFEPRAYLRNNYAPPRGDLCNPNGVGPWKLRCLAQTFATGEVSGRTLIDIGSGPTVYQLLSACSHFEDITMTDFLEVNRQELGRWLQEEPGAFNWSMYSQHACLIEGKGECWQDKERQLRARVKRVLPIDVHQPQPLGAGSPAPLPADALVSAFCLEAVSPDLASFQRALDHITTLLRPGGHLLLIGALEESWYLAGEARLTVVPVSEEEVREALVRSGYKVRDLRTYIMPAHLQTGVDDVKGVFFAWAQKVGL
Chain of Nicotinamide N-methyltransferase (Homo sapiens) (P40261 whole entry, looked up): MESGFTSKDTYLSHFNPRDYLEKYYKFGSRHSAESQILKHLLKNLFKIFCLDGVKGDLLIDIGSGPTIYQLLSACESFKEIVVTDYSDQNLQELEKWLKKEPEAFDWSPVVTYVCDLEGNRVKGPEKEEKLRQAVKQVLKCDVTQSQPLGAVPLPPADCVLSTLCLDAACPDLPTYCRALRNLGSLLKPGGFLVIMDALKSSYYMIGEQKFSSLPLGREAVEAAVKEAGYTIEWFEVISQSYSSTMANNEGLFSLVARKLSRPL
Chain of Catechol O-methyltransferase (Homo sapiens) (P21964 whole entry, looked up): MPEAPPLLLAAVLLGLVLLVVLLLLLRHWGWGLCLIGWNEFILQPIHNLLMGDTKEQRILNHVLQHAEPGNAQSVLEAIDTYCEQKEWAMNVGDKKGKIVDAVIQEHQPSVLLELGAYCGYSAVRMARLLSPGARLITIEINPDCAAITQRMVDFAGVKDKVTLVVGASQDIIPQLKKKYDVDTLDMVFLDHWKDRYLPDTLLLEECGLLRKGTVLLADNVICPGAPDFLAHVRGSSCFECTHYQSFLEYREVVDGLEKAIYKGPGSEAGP

Regarding `CNC(C)CC1CCCCC1` (configuration not stated), the Potency entry (in test [1]; in [3]; in [5]; in [8]; with astro) was “inactive” in each case. Further, in test [2], the max response was -3.52% (inactive). Moreover, in test [4], the outcome is “inactive”. In test [6], the outcome is “inactive [at 85.7 µM]”. Also, the activity change, negative = inhibition in test [7] was -28.6% [at 85.7 µM].
As to `COc1cc2c(ccc3c4cc(OC)c(OC)cc4c[n+](C)c23)cc1O`, in test [9], the Potency entry was “inactive”.
`CCC(=O)O[C@H]1[C@@H](N2CCCCC2)C[C@H]2[C@@H]3CC[C@H]4C[C@H](OC(C)=O)[C@@H](N5CCCCC5)C[C@]4(C)[C@H]3CC[C@@]21C`: the Potency result (in test [3]; in the test with astro) was “inactive” throughout.
Take `C#C[C@]1(OC(=O)CCCCCC)CC[C@H]2[C@@H]3CCC4=CC(=O)CC[C@@H]4[C@H]3CC[C@@]21C`: the max response in test [2] was -5.44% (inactive). Besides, the Potency in [3] is 20.6 µM (active).
Regarding `C[C@]12CC[C@H](O)C[C@H]1CC[C@@H]1C2CC[C@]2(C)[C@@H](C3=CC(=O)OC3)[C@@H](O)C[C@]12O` (some centres not stated), in test [9], the Potency is 6.31 µM (active).
On to `CN(C)CCO`, for which the Potency entry (in [1]; in test [3]; with astro) was “inactive” each time. Moreover, the max response in test [2] was 29.8% (inactive).
Turning to `CC1Oc2cc3c(-c4c(O)cc(O)c5c(O)c6c(cc45)OC(C)C(C)C6=O)c(O)cc(O)c3c(O)c2C(=O)C1C` (configuration not stated), the Potency in [10] was 5.8 µM (active); in [3] it was 8.2 µM (active); in [11] it was 1.3 µM (active); in test [12] it was 1.16 µM (active); in test [14], 24.1 µM (active). The activity in [13] was -48.2%; in [15], -21.1%; in test [16] it was -60.9%. Moreover, the Potency result in [8] is “inactive”.
`O=C1NC(=O)c2c1c1c3ccccc3n3c1c1c2c2ccccc2n1C1CCC3O1`: the values for the Potency in [3], in test [11] and in test [12] were 3.66 µM (active), 0.517 µM (active) and 0.731 µM (active), respectively. The Potency entry in test [17] is “inactive”.
